# Out of some 140,000 compounds screened, about 1,700 (1.2%) were called active. Only a selection was taken, and actives are over-represented in it overall. Values without a mark were called inactive.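 How the source made its calls: active means viability at or below a set limit, 4 SD under the median of all tested compounds (cut at about 3.7% in these data); inactive means the rest.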
# Experiment: viability loss in PTEN-deleted colon tumor cells – cell-based, HCT116, CellTiter-Glo, primary screen (AID 827);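 further: PTEN knockout HCT116 line with beta catenin targeted HCT116 as companion control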
# Settings: HCT116 PTEN-null viability, 60 h, at 10 µM, stronger effect = lower value
row,SMILES,viability
1,CCCCC(=O)N/N=C/c1c(O)n(CC)c(=S)n(CC)c1=O,11.8%
2,CN(C)c1ccc(/C=C2\CC3C4CC=C5CC(O)CCC5(C)C4CCC3(C)C2=O)cc1 (stereo not given),2.86% (active)
3,O=c1[nH]c(=S)n(C2CC2)c(O)c1/C=N/N1CCOCC1,95.3%
4,Cc1cccc(-n2c(O)c(/C=N/N3CCOCC3)c(=O)[nH]c2=S)c1,108%
5,CN(C)CC1CCCCC1OC(=O)c1ccc(Cl)c(Cl)c1 (stereo not given),82.2%

# Reference: PubChem BioAssay AID827 (SRMLSC, 2007)
